According to ChEMBL document CHEMBL3433997, “St. Jude Leishmania screening dataset” (2016):

Columns and labels:
Assay type in all cases: functional
[1] = molecular target: Solute carrier family 2, facilitated glucose transporter member 1 (Homo sapiens) (UniProt P11166); test: ST_JUDE_LEISH: Cytotoxicity at 2uM final concentration against transgenic Leishmania Mexicana promastigotes LmGLUT1 that are glucose transport deficient and complemented with the human glucose transporter GLUT1. Activity is measured by DNA content using SYBR green in vitro
[2] = molecular target: Hexose transporter 1 (Plasmodium falciparum) (UniProt O97467); test: ST_JUDE_LEISH: Cytotoxicity at 2uM final concentration against transgenic Leishmania Mexicana promastigotes LmPfHT that are glucose transport deficient and complemented with the Plasmodium falciparum hexose transporter. Activity is measured by DNA content using SYBR green in vitro
[3] = molecular target: Glucose transporter (Leishmania mexicana) (UniProt O61059); test: ST_JUDE_LEISH: Cytotoxicity at 2uM final concentration against transgenic Leishmania Mexicana promastigotes LmGT2 that are glucose transport deficient and complemented with the L. Mexicana glucose transporter 2. Activity is measured by DNA content using SYBR green in vitro

Sequence of Solute carrier family 2, facilitated glucose transporter member 1 (Homo sapiens) (P11166 whole entry): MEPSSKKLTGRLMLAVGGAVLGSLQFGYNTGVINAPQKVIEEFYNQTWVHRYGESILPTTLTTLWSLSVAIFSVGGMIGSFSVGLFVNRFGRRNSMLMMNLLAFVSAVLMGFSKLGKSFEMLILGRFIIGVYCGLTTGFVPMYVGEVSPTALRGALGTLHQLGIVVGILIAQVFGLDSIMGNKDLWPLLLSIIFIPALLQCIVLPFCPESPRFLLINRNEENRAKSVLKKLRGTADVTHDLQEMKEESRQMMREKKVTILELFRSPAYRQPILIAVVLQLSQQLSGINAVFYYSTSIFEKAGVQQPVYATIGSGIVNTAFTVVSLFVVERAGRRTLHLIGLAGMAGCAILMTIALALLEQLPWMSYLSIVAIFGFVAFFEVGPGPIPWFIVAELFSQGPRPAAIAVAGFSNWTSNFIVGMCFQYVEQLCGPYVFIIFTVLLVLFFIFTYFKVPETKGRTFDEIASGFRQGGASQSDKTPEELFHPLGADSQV

| SMILES | inhibition [1] | inhibition [2] | inhibition [3] |
| --- | --- | --- | --- |
| CCOc1cccc(C2c3c(oc4ccccc4c3=O)C(=O)N2CCN(CC)CC)c1 (configuration not stated) | 4.85% | 2.93% | 3.34% |
| CCCCn1c(Sc2ccc(C#N)c([N+](=O)[O-])c2)nnc1-c1ccc(OC)cc1 | 3.24% | 2.64% | 0.78% |
| CCOc1ccc2c(=NN=Cc3cccc(F)c3)cc(C)[nH]c2c1 | 6% | 1.08% | 2.7% |
| O=C(Nc1ccc(F)cc1F)NC1CCN(CCCCCNC(=O)C2CC2c2ccc(Cl)c(Cl)c2)CC1 (configuration not stated) | 0.37% | 2.99% | 3.47% |
| CC(=O)Nc1ccc(CN(Cc2ccc(F)cc2)Cc2ccc3c(c2)OCO3)cc1 | 2.71% | 1.82% | 3.2% |
| CCCCCn1c(Sc2ccc(C#N)c([N+](=O)[O-])c2)nnc1-c1cccs1 | 2.86% | 6.4% | 2.32% |
| Cc1cc(N2CCCC2)nc(Nc2ccc(NC(=O)COc3ccccc3)cc2)n1 | 6.11% | 6.84% | 2.07% |
| NC1=NC(c2ccccc2)(c2ccccc2)C(=O)N1Cc1ccc(-c2cccnc2)cc1 | 2.71% | 1.53% | 0.52% |
| O=C(Nc1ccc(-c2nc3ccccc3[nH]2)cc1)c1cncc(Br)c1 | 4.2% | 2.44% | 1.81% |
| Cn1nccc1C(=O)NCCNCc1cccc(-c2ccc(-c3nc4ccccc4[nH]3)s2)c1 | -0.55% | -0.8% | -1.72% |
| CN(CCCN(C)c1cc(NC(=O)c2cccc(F)c2)ccn1)Cc1cccc(O)c1 | -2.2% | 0.99% | -0.68% |
| CC(C)Cc1nc(N2CCOCC2)c2nnn(Cc3ccccc3)c2n1 | 3.23% | 1.31% | 1.84% |
| COc1ccc(C#Cc2ccc(-c3c(C)[nH]c(C)c(Cl)c3=O)cc2)cc1 | 6.05% | 8.9% | 4.03% |
| CC(C)NCc1ccc(-c2cccc(-c3nc4ccccc4[nH]3)c2)cc1 | 13.3% | 11.8% | 10.3% |
| Cc1ccc(-c2ccc(Cl)cc2Oc2cnc(N)nc2N)o1 | 1.95% | 2.44% | 0.26% |
| CCCNCc1ccc(-c2ccc(CN(CCOC)C(=O)/C=C/c3ccccc3C)cc2)nc1 | 9.67% | 6.69% | 6.86% |
| O=C(NC1CCN(Cc2ccccc2)CC1)c1csc2nc(-c3ccc(Cl)cc3)cn12 | 4.09% | 2.67% | 2.02% |
| CCCNCc1ccc(-c2ccc(CN(CC3CCCO3)C(=O)C3CC(=O)c4ccccc43)cc2)nc1 (configuration not stated) | 6.13% | 3.74% | 3.19% |
| CC(CCc1ccccc1)NCC(O)c1cccc([N+](=O)[O-])c1 (configuration not stated) | -0.26% | -2.9% | 1.35% |
| O=C(NCCCCCN1CCCN(C(=O)Nc2ccc(Cl)c(C(F)(F)F)c2)CC1)C1CC1c1ccc(Cl)c(Cl)c1 (configuration not stated) | 2.42% | 0.79% | 0.24% |
| FC(F)(F)c1ccc(-c2ccc(CNC3CCN(CCN4CCOCC4)CC3)cc2)cc1 | 1.09% | 0.81% | 3.26% |
| CCCCCCCc1c(C)nc2ccccc2c1O | 6.82% | 6.3% | 2.82% |
| COc1c(C2CCN(CCCCNC(=O)c3ccc(-c4ccc(C#N)cc4)cc3)CC2)cc(Cl)c2c1CCCC2 | 1.68% | 2.86% | 0.77% |
| COC(=O)c1cccc(NC(=O)NC2CCN(c3ccnc(Nc4cc(OC)c(OC)c(OC)c4)n3)C2)c1 (configuration not stated) | 10.5% | 6.39% | 8.79% |
| CN1CCN(CCNc2c3ccccc3nc3c2ccc2ccccc23)CC1 | 84.6% | 88% | 81.5% |

| SMILES | inhibition [1] | inhibition [2] | inhibition [3] |
| --- | --- | --- | --- |
| COc1ccc(C=NNc2ccnc3cc(F)c(C)cc23)c2ccccc12 | 8.78% | 8.43% | 4.95% |
| CCN(CC)CCCC(C)Nc1c(-c2ccc(Br)cc2)cnc2ccccc12 (configuration not stated) | 57.5% | 14.4% | 3.73% |
| CC(C)(C)c1ccc(NC(=O)c2cccc(CN3CCCN(Cc4cccc(O)c4)CC3)c2)cc1 | 6.18% | 6.24% | 1.99% |
| NOCCCOc1ccccc1 | 0.04% | -0.12% | 0.73% |
| COc1ccc(NS(=O)(=O)c2ccc(C(=O)Nc3ccc(OC(F)(F)F)cc3)cc2)cc1N1CCN(CC2CC2)CC1 | 6.41% | 5.3% | 4.14% |
| Cc1cnc(CNCc2ccc(S(=O)(=O)Nc3ccc(Oc4cccc(Cl)c4)cc3)cc2)cn1 | 5.34% | 2.83% | 2.07% |
| CC(=O)c1c[nH]c2ccc(/C=C/C(=O)NC3CCC(CCN4CCc5ccc(C#N)cc5CC4)CC3)cc12 (configuration not stated) | 19.5% | 14.9% | 18.9% |
| COc1ccc(NC(=O)c2cc(-c3ccc(NC(C)=O)cc3)cnc2N)cc1 | 2.25% | 2.66% | 0.5% |
| Cc1cccc(Nc2nc(N[C@@H]3CCCNC3)nc3cc[nH]c(=O)c23)c1 | 92.3% | 85.2% | 83.4% |
| Cc1ccnc(Nc2nc(-c3ccccn3)cs2)c1 | 10.1% | 22.4% | -2.74% |
| COc1ccc(-c2cccc(NC(=O)c3ccc(Cl)cc3)c2)cc1CN1CCNCC1 | 2.69% | 0.49% | -0.7% |
| Cc1cccc2nc(-c3ccc(-c4ccc(NC(=O)C(C)CN5CCN(C)CC5)cc4)s3)[nH]c12 (configuration not stated) | 3.39% | 3.1% | 2.29% |
| Cc1csc(NC(=O)c2cn(-c3ccccc3)nc2-c2cccs2)n1 | 6.04% | 4.44% | 0.74% |
| CCCN(CCC)CC(O)COc1ccccc1C(=O)Nc1ccccc1 (configuration not stated) | 1.49% | 1.09% | -5% |
| CC[C@H]1CN(CCCC(=O)c2ccccc2)CC[C@H]1CCCc1ccnc2ccc(OC(=O)c3ccccc3)cc12 | 4.64% | 5.86% | 2.72% |
| Cc1cc(-c2cc(Cl)ccc2Cl)no1 | -2.71% | 0.03% | -0.72% |
| CC(C)CNCc1ccc(-c2cccc(CNC3CCN(Cc4ccccc4)CC3)c2)cc1 | 3.21% | 3.32% | 5.23% |
| Cc1ccc(CNC(=O)[C@H](CC(C)C)Nc2cc(C)nc(NCC3CCCCC3)n2)cc1 | 11.2% | 9.15% | 9.26% |
| COc1ccc(CN2CCC(N3CCc4cc(NC(=O)c5cc(C)on5)ccc43)C2)cc1Cl (configuration not stated) | -0.2% | -3.51% | 0.69% |
| COc1ccccc1Nc1nc(C)cc(NCc2ccc(-n3ccnc3)cc2)n1 | 8.92% | 7.52% | 3.48% |
| COc1ccc(NC(=O)Nc2cccc(-c3ccncc3)c2)cc1N1CCN(C)CC1 | 6.92% | 7.39% | 7.22% |
| COc1ccccc1/C=C/C(=O)NCCC1CCN(CCCCCNC(=O)/C=C/c2ccc(Cl)c(Cl)c2)CC1 | 16.2% | 13% | 12.2% |
| CCCCc1cc(NCc2ccncc2)nc(Nc2ccc(C)cc2)n1 | 15.4% | 5.93% | 2.33% |
| COc1ccc(NC(=O)/C=C/c2ccc(Oc3ccccc3Cl)c([N+](=O)[O-])c2)cc1OCCN(C(C)C)C(C)C | -0.7% | -0.91% | -1.59% |
| O=C(Nc1cccc(-c2cccc(-c3nc4cc(C(F)(F)F)ccc4[nH]3)c2)c1)c1cccnc1Cl | 0.15% | 0.52% | -2.92% |

| SMILES | inhibition [1] | inhibition [2] | inhibition [3] |
| --- | --- | --- | --- |
| O=C(N[C@@H](Cc1ccccc1)C(=O)O)c1cc(-c2ccc(F)cc2)no1.O=C(N[C@@H](Cc1ccccc1)C(=O)O)c1conc1-c1ccc(F)cc1 | 9.87% | 6.76% | 6.74% |
| COc1cccc(CNC[C@@H](O)[C@H](Cc2ccccc2)NC(=O)c2cc(C3CCCC3)cc(N3CCCCS3(=O)=O)c2)c1 | 0.71% | 1.78% | 0.92% |
| Cc1cc(=NN=Cc2ccccc2F)c2ccccc2[nH]1 | 1.11% | 4.77% | 1.44% |
| Cc1cc(N[C@@H](Cc2ccccc2)C(=O)NC2CCCC2)nc(NCC2CCCCC2)n1 | 3.03% | 3.67% | 0.45% |
| CCCN(CC1CC1)c1ncc(-c2ccccc2CNCc2ccccc2O)cn1 | 11.8% | 8.72% | 4.56% |
| CN(C)c1ccc(C=Cc2nc(=O)c3ccccc3o2)cc1 | 1.38% | 3.22% | 0.74% |
| Cc1cccc2nc(-c3ccc(-c4ccc(NC(=O)C(C)CN(C)C)cc4)s3)[nH]c12 (configuration not stated) | 4.89% | 6.11% | 3.65% |
| COCCNCc1cccc(-c2cccc(CNC3CCN(Cc4ccccc4)CC3)c2)c1 | 2.73% | 2.84% | 2.88% |
| Cc1ccc2c(Cc3cnc(N)nc3N)cc(C)c(N)c2n1 | 2.06% | 3.47% | -0.09% |
| O=C(c1ccc(-c2ccc(-c3nc4cc(F)ccc4[nH]3)cc2)cc1)N1CCCCC1CN1CCC(O)C1 (configuration not stated) | 4.53% | 4.9% | 1.78% |
| Fc1ccc(-c2cc(NCCCn3ccnc3)nc(-c3cccnc3)n2)cc1 | 1.99% | 0.82% | 2.67% |
| Cc1ccc(-c2csc(C)n2)c(C)c1 | 1.21% | 2.19% | 2.4% |
| C=CCOc1ccc(Cc2cnc(N)nc2N)cc1CCC | 3.94% | 4.62% | 1.19% |
| COc1cc(Cc2cnc(N)nc2N)c2c(c1OC)OC(C)C=C2 (configuration not stated) | 1.59% | 2.39% | 2.25% |
| CCOc1cc(C)ccc1N(C1CCN(CCCCNC(=O)c2ccc(-c3ccc(C(F)(F)F)cc3)cc2)CC1)S(=O)(=O)c1ccccc1 | 0.32% | 1.25% | -0.57% |
| Cc1cc(O)c2c(c1)OC(C)(C)C=C2C1=CCN(Cc2ccccc2)CC1 | 5.82% | 6.87% | 5.88% |
| Cc1ccc(-n2c(C)nc3c(Nc4ccc(-c5ccncc5)cc4)ncnc32)c(C)c1 | 91.7% | 95.1% | 81% |
| O=C(Nc1cccc(CN2CCCN(Cc3cccc(O)c3)CC2)c1)c1ccc(-c2ccccc2)cc1 | -3.92% | -2.77% | -0.17% |
| Fc1ccc(Nc2ccnc3cc(-c4cccc(CN5CCCCC5)c4)ccc23)c(Cl)c1 | 4.23% | 3.95% | 3.3% |
| N#Cc1ccc(CN2CCCN(Cc3cccc(NC(=O)c4ccc(-c5ccccc5)cc4)c3)CC2)cc1 | 1.73% | 9.67% | 4.12% |
| O=C(Nc1cccc(Cl)c1)c1cc2ccccc2cc1O | 2.74% | 3.05% | 2.04% |
| COc1ccc(CN2CCCC(OC(c3ccc(F)cc3)c3ccc(F)cc3)C2)c(O)c1 (configuration not stated) | 9.08% | 8.89% | 9.65% |
| CC(C)CC(=O)Nc1cc(=O)[nH]c2nc(-c3ccccc3)nn12 | 3.45% | 3.9% | 4.09% |
| OC(CNCc1ccccc1OCc1ccccc1)c1cc(C(F)(F)F)cc(C(F)(F)F)c1 (configuration not stated) | 8.75% | 10.9% | 4.23% |
